# Assay results taken from the supplement of paper PMC9694430.
# Assays:
# Assay in all cases: thermal shift delta Tm vs DMSO control; higher = stronger stabilization (binding)
# Conditions in all cases: 12.5 µM; protein concentration 2 µM
# [1] = test system: LOC_OS01G01410-cb001
# Summary of the method: (§1)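 Rice kinase domain constructs were expressed in E. coli, purified, and tested by differential scanning fluorimetry with compound added in DMSO. Each well of a 96-well plate held 19.5 μl of 2 μM kinase in 100 mM potassium phosphate pH 7.5, 150 mM NaCl, 10% glycerol and 5 × SYPRO Orange, and fluorescence was read from 25°C to 95°C at 0.05°C/s. The melting temperature shift is the mean of triplicates, taken against protein with DMSO alone after Boltzmann fitting.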
# [2] = test system: LOC_OS01G02750-cb003
# Summary of the method: as §1
# [3] = test system: LOC_OS01G10900-cb004
# Summary of the method: as §1
# [4] = test system: LOC_OS01G13800-cb001
# Summary of the method: as §1
# [5] = test system: LOC_OS01G14860-cb001
# Summary of the method: as §1
# [6] = test system: LOC_OS01G21960-cb002
# Summary of the method: as §1
# [7] = test system: LOC_OS01G39600-cb002
# Summary of the method: as §1
# [8] = test system: LOC_OS01G48390-cb002
# Summary of the method: as §1
# [9] = test system: LOC_OS01G51400-cb002
# Summary of the method: as §1
# [10] = test system: T1, LOC_OS01G52050-cb004
# T1 sequence (whole entry): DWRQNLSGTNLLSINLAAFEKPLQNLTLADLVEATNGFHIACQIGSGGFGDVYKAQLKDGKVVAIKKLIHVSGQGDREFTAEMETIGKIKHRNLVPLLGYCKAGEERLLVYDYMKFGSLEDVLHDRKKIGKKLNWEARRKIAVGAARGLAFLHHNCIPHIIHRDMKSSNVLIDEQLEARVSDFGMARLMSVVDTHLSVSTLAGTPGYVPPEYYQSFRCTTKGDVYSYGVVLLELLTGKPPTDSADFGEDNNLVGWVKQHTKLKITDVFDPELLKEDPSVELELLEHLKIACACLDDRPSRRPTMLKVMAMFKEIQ
# Summary of the method: as §1
Structure (SMILES),thermal shift delta Tm [1] [°C],thermal shift delta Tm [2] [°C],thermal shift delta Tm [3] [°C],thermal shift delta Tm [4] [°C],thermal shift delta Tm [5] [°C],thermal shift delta Tm [6] [°C],thermal shift delta Tm [7] [°C],thermal shift delta Tm [8] [°C],thermal shift delta Tm [9] [°C],thermal shift delta Tm [10] [°C]
Cc1ccc(NC(=O)c2ccc(CN3CCN(C)CC3)cc2)cc1Nc1nc(-c2cccnc2)cs1 [Masitinib (AB1010)],1.11,0.48,0.92,0.24,0.16,0.26,-0.05,0.15,-0.06,-0.18
Cc1cnc(Nc2ccc(N3CCN(C)CC3)cc2)nc1Nc1cccc(S(=O)(=O)NC(C)(C)C)c1,1.26,0.29,0.71,0.25,1.34,2.76,6.04,1.61,0.64,3.19
Cn1cnc(N)c2ncnc1-2 [3-Methyladenine (3-MA)],0.6,5.26,0.17,-0.02,-0.3,0.32,0.46,1.12,0.76,0.09
Cc1ccc(C(=O)Nc2ccc(Oc3cc4cnn(C)c4cc3-c3cn[nH]c3)c(F)c2)c(=O)n1-c1ccc(F)cc1,0.22,3.21,0.37,1.46,3.24,0.63,0.72,1.1,0.84,2.17
CCN(CC)CCCC(C)Nc1nc(C)cc(Nc2ccc3nc(C)cc(N)c3c2)n1 (stereo not given),1.12,1.02,-0.35,-0.26,0.18,0.15,0.28,1.07,0.05,0.12
O=C1NC(=O)/C(=C/c2ccc(-c3ccc(F)cc3O)o2)S1,3.59,5.21,2.81,2.09,4.25,2.37,7.64,3.1,3.89,8.12
CCCCCCCCCCCCc1ccc(S(=O)(=O)Nc2nncs2)cc1,0.38,0.24,0.46,0.29,0.62,1.26,0.44,0.62,-0.04,1.1
N#CCNC(=O)c1ccc(-c2ccnc(Nc3ccc(N4CCOCC4)cc3)n2)cc1 [Momelotinib (CYT387)],2.55,0.08,1.02,0.1,5.59,2.72,2.38,0.91,0.13,3.27
Cc1ncc(CCCN(C)C)cc1Nc1ncc2c(n1)-c1ccc(C(F)(F)F)cc1NC(=S)C2,0.62,1.24,-0.4,0.18,0.59,0.78,-0.18,1.07,0.38,1.48
Cn1cc(/C=C2\C(=O)Nc3cccnc32)c2ccccc21,3.9,0.74,1.42,-0.51,0.68,1.44,-0.03,1.92,0.44,1.86
Cn1cc(-c2ccc3nnc(Sc4ccc5ncccc5c4)n3n2)cn1,0.49,0.09,3.13,-0.11,-0.13,0.18,0.17,0.29,0.08,0.42
CN1CCN(c2nc(C3=C(c4c[nH]c5ccccc45)C(=O)NC3=O)c3ccccc3n2)CC1 [Sotrastaurin],0.84,3.23,0.77,0.15,3.2,2.53,3.02,2.55,0.38,-0.06
CCn1nc(C2CCN(C(=O)CCO)CC2)nc1-c1cnc(N)c(-c2nnc(C(C)(C)C)o2)n1,0.39,0.51,0.81,0.46,2.91,1.09,2.31,0.07,-0.09,1.14
CC(=O)Nc1cccc(-n2c(=O)n(C3CC3)c(=O)c3c(Nc4ccc(I)cc4F)n(C)c(=O)c(C)c32)c1,0.31,1.28,0.15,0.06,0.12,0.5,-0.55,0.45,0,0.63
O=C(Cc1ccc(-c2ccc(OCCN3CCOCC3)cc2)cn1)NCc1ccccc1,0.29,-0.23,-0.03,-0.06,0.06,0.58,-1.02,0.31,0.06,-0.13
COc1cc2c(cc1OC)[C@@H]1C(=O)c3ccc4c(c3O[C@@H]1CO2)C=CC(C)(C)O4 [Deguelin],0.07,0.45,0.52,0.41,0.23,0.41,-0.1,0.4,-0.11,0.13
CC(C)(C#N)c1ccc(N2C(=O)OCc3cnc4ccc(-c5cnc6ccccc6c5)cc4c32)cc1,0.56,1.19,0.21,0.42,0.26,0.66,0.12,0.59,0.65,0.6
CNC(=O)c1cccc(-c2ccc3c(N4CCOC[C@@H]4C)nc(N4CCOC[C@@H]4C)nc3n2)c1 [Vistusertib (AZD2014)],0.53,0.19,0.09,0.05,-0.13,0.23,-0.58,0.24,0.26,-0.25
Cc1n[nH]c2ncc(C(=O)N3CCC[C@H]3c3ccc(Cl)cc3)cc12,0.63,0.98,0.41,0.18,4.68,0.38,0.88,0.19,0.21,3.46
